The values below come from PubChem BioAssay (Tox21).

Molecules are shown by their SMILES. “And” between values parts separate entries of the source, which are not always exact repeats. Identical values can stand only once. The source made the active and inactive calls. Where a call stands in place of a potency, no number is given. Calls come from the whole dose curve; as a rule, active = well fitted activation curve with a large enough effect in the repeat runs; inconclusive = weak or mixed curves; inactive = flat fitted curve, though single readings scatter.
Potency is the fitted concentration of half-maximal effect.

This experiment can be described thus: Caspase-3/7 induction in CHO-K1 cells by small molecules, qHTS assay (AID 1346980). Note: nearly all actives have a fitted effect of over 15% in size. The note with it: CHO-K1 caspase-3/7 induction, Caspase-Glo luminescence, 17 h; series mostly up to 92.4 µM. An excerpt: National Center for Advancing Translational Sciences [NCATS]
NIH Chemical Genomics Center [NCGC]
U.S. Environmental Protection Agency [EPA]
National Institutes of Environmental Health Sciences [NIEHS]
National Toxicology Program [NTP]
Apoptosis is a process of programmed cell death and plays a central role in the development of multicellular organisms. It is a highly regulated process and induces cell death by activating caspases, which are the members of cysteine aspartic acid-specific protease (caspase) family. Caspases involved in apoptosis are classified by their mechanism of action as initiator caspases (caspase-2, -8, -9 and -10) and executioner caspases (caspase-3, -6, and -7). Inhibition of apoptosis results in number of cancers, autoimmune diseases, inflammatory diseases and viral infection. To identify small molecule compounds that induce apoptosis, a homogeneous, luminescent Caspase-Glo 3/7 assay was used. Wild type CHO-K1 cells were used to screen Tox21 libraries for identifying caspase-3/7 activity inducers.
CHO-K1 cells were dispensed at 1,500 per well in 5uL of culture medium into white solid bottom 1536-well plates (Corning Life Sciences, Corning, NY) using a Multidrop Combi (Thermo Scientific, Waltham, MA) dispenser. The assay plates were incubated at 37 C and 5% CO2 for 5hr, and then 23nL of compounds dissolved in DMSO and positive control were transferred using a Pintool station (Wako, San Diego, CA). The assay plates were incubated at 37C and 5% CO2 for 17hr. For caspase-3/7 activity read, 4uL of Caspase-Glo 3/7 reagent (Promega Corporation, Madison, WI) was added to each well of the assay plates using Flying Reagent Dispenser (FRD, Aurora Discovery, San Diego, CA) and incubated the assay plates at room temperature for 30min. The luminescence signal was quantified using a ViewLux plate reader (Perkin Elmer, Shelton, CT).
For `CCCCN(CCCC)C(=O)N(CCCC)CCCC`, the Potency entry is “inactive”.

For the compound `N=C1C=CC(=C(c2ccc(N)cc2)c2ccc(N)cc2)C=C1`, the Potency entry is “inactive”.

As for `O=C1C=CC(=O)N1`, the Potency result was “inactive”.

Consider `CCCCCCCCOc1ccccc1C(=O)Nc1ccc(C(=O)OCC[N+](C)(CC)CC)cc1`, for which the Potency entry was “inactive”.

Turning to `Oc1c(Cl)cc(Cl)c2cccnc12`, the Potency result is “inactive”.

In the case of `CCCCCCCCCCC=O`, the Potency result is “inactive”.

Consider `Cc1cc(C2CCCCC2)n(O)c(=O)c1`, for which the Potency result was “inactive”.

`O=c1[nH]sc2ccccc12`: the Potency result is “inactive”.

Take `OCCN(CCO)c1nc(N2CCCCC2)c2nc(N(CCO)CCO)nc(N3CCCCC3)c2n1`: the Potency entry is “inactive”.

On to `CSc1cnc(C)cn1`, for which the Potency result was “inactive”.

In the case of `N#CSc1ccc(N)c([N+](=O)[O-])c1`, the Potency result was “inactive”.

As for `CCCCCCCCS(=O)C(C)Cc1ccc2c(c1)OCO2` (stereo not given), the Potency entry was “inactive”.

`N/C(=N\N=C\c1ccc(Cl)cc1)N/N=C/c1ccc(Cl)cc1`: the Potency result was “inactive”.

Take `CN(C)C(=O)C1(N2CCCCC2)CCN(CC[C@@]2(c3ccc(Cl)c(Cl)c3)CN(C(=O)c3ccccc3)CCO2)CC1`: the Potency was 57.1 µM (active).

As to `Cc1cc2c(cc1C(F)(F)F)N(C(=O)Nc1ccc(Oc3cccnc3C)nc1)CC2`, the Potency entry was “inactive”.

Regarding `C[C@H](CCC(=O)O)[C@H]1CC[C@H]2[C@@H]3CC[C@@H]4C[C@H](O)CC[C@]4(C)[C@H]3CC[C@]12C`, the Potency was 48.4 µM (active) and 61.1 µM (active).

As to `CCCCCCCCCCCC[N+](C)(C)CCCCCCCCCCCC`, the Potency result is “inactive”.

In the case of `O=c1cccccc1O`, the Potency entry was “inactive”.

Take `c1ccc(CSCc2ccccc2)cc1`: the Potency result was “inactive”.

In the case of `CCC1=C[C@@H]2CN(C1)Cc1c([nH]c3ccccc13)[C@@](C(=O)OC)(c1cc3c(cc1OC)N(C)[C@H]1[C@@](O)(C(=O)OC)[C@H](OC(C)=O)[C@]4(CC)C=CCN5CC[C@]31[C@@H]54)C2`, the Potency result is “inactive”.

For the compound `CCCC(=O)OC[C@@H](OC(=O)CCC)[C@@H](OC(=O)CCC)[C@H](Cn1c2nc(=O)[nH]c(=O)c-2nc2cc(C)c(C)cc21)OC(=O)CCC`, the Potency result was “inactive”.

As to `CCCCC(CC)CN=C(N)NC(N)=NCCCCCCN=C(N)NC(N)=NCC(CC)CCCC` (stereo not given), the Potency result was “inactive”.

Take `On1ccccc1=S`: the Potency result is “inactive”.

For the compound `CCCCCCCCCCCCCCCS(=O)(=O)Oc1ccccc1`, the Potency result was “inactive”.

In the case of `CCc1cc(Cc2cc(CC)c(N)c(CC)c2)cc(CC)c1N`, the Potency result is “inactive”.

Take `CCN(C(=O)N(CC)c1ccccc1)c1ccccc1`: the Potency entry is “inactive”.

`Cc1ccc(O)c2ncccc12`: the Potency result is “inactive”.

Take `O=C1C=CC(=O)N1c1ccc(Cc2ccc(N3C(=O)C=CC3=O)cc2)cc1`: the Potency result was “inactive”.

Take `Clc1ccc(C(Cn2ccnc2)OCc2ccc(Sc3ccccc3)cc2)c(Cl)c1` (stereo not given): the Potency result was “inactive”.

Consider `CN1CCC(Nc2ncc3ncnc(Nc4ccc(F)c(Cl)c4)c3n2)CC1`, for which the Potency entry was “inactive”.

As for `CCCCCCCC[P+](CCCCCCCC)(CCCCCCCC)CCCCCCCC`, the Potency result is “inactive”.

For `CCC(N)(CO)CO`, the Potency entry is “inactive”.

Take `CCCCCOc1ccccc1/C(=C\SC)n1ccnc1`: the Potency result was “inactive”.

On to `CCC(CN)=C(c1ccccc1)c1ccccc1`, for which the Potency entry is “inactive”.

Turning to `CCCCCCCCCCCCc1ccc(O)cc1`, the Potency is 54.5 µM (active).

Regarding `Oc1ccc2cc(SSc3ccc4cc(O)ccc4c3)ccc2c1`, the Potency result is “inactive”.

On to `CCC1OCC(COc2ccc(Oc3ccccc3)cc2)O1` (stereo not given), for which the Potency entry was “inactive”.

Take `COCCCC/C(=N\OCCN)c1ccc(C(F)(F)F)cc1`: the Potency entry was “inactive”.

In the case of `O=C(O)c1ccc(Cl)c(Cl)c1`, the Potency result is “inactive”.

As for `CC(=O)OCC(C)OC(C)=O` (stereo not given), the Potency entry is “inactive”.
